Where “and” joins values, the source holds several entries; their conditions need not be identical. Identical values can stand only once. The campaign covered roughly 5,500 compounds. About 2,000 (36%) were called active. About 18% were inconclusive and are not listed. No stated cut-off is given here; in the data, active means normalized growth mostly below about 0.91 (no sharp cut-off); inconclusive means no clear call, values can overlap the other calls; inactive means mostly above about 0.92. This is one part of the list.
Assay: chemical genetic growth profiling, strain panel (AID 1159580);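 further: tested at 20 µM; growth read once vehicle control cultures reached saturation at 30 °C; 1 = growth at the plate median or of vehicle wells; lower values mean less growth of the strain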
Settings: S. cerevisiae deletion strains, growth OD

Measured: normalized growth

CC(C)CCCC(C)C1CCC2C3CC[C@H]4CCCC[C@]4(C)C3CC[C@]12C (some centres not stated)
inactive: locus YAL013W, strain DEP1, hits give low values 1.09 | locus YAL021C, strain ccr4, hits give low values 1 | locus YAL026C, strain drs2, hits give low values 1.02 | locus YAL030W, strain snc1, hits give low values 1.02 | locus YBL061C, strain skt5, hits give low values 1.02 | locus YBR009C, strain hhf1, hits give low values 1.03 | locus YBR021W, strain FUR4, hits give low values 1.04 | locus YBR023C, strain chs3, hits give low values 1.02 | locus YBR171W, strain sec66, hits give low values 1.02 | locus YBR229C, strain ROT2, hits give low values 0.963 | locus YBR231C, strain swc5, hits give low values 1.03 | locus YBR279W, strain paf1, hits give low values 1.02 | locus YCL011C, strain gbp2, hits give low values 1.02 | locus YCL016C, strain dcc1, hits give low values 1.02 | locus YCL029C, strain bik1, hits give low values 0.985 | locus YCL061C, strain MRC1, hits give low values 1.02 | locus YCL069W, strain vba3, hits give low values 1.01 | locus YCR088W, strain abp1, hits give low values 1.01 | locus YDL005C, strain med2, hits give low values 1.02 | locus YDL035C, strain GPR1, hits give low values 0.971 | locus YDL040C, strain nat1, hits give low values 1.01 | locus YDL074C, strain BRE1, hits give low values 0.959 | locus YDL101C, strain DUN1, hits give low values 0.952 | locus YDL134C, strain PPH21, hits give low values 0.985 | locus YDL185W, strain tfp1, hits give low values 0.966 | locus YDL192W, strain arf1, hits give low values 0.983 | locus YDR001C, strain nth1, hits give low values 1.01 | locus YDR069C, strain doa4, hits give low values 1.05 | locus YDR101C, strain arx1, hits give low values 0.99 | locus YDR137W, strain rgp1, hits give low values 1 | locus YDR150W, strain NUM1, hits give low values 0.965 | locus YDR159W, strain sac3, hits give low values 1.04 | locus YDR162C, strain NBP2, hits give low values 0.964 | locus YDR195W, strain ref2 1.03 | locus YDR297W, strain sur2, hits give low values 1.02 | locus YDR318W, strain mcm21, hits give low values 1 | locus YDR334W, strain swr1, hits give low values 1.01 | locus YDR335W, strain msn5, hits give low values 1.02 | locus YDR388W, hits give low values 0.987 | locus YDR392W, strain spt3, hits give low values 0.98 | locus YDR502C, strain sam2, hits give low values 0.978 | locus YEL003W, strain gim4, hits give low values 1.03 | locus YEL037C, strain rad23, hits give low values 1.01 | locus YEL061C, strain CIN8 (second series), hits give low values 1.01 | locus YEL061C, strain CIN8, hits give low values 0.994 | locus YER015W, strain faa2, hits give low values 1.02 | locus YER016W, strain bim1, hits give low values 1.02 | locus YER110C, hits give low values 0.988 | locus YER111C, strain swi4, hits give low values 1.03 | locus YER155C, strain BEM2 (second series), hits give low values 1.04 | locus YER155C, strain BEM2, hits give low values 0.998 | locus YER167W, strain BCK2, hits give low values 1.01 | locus YFR010W, strain ubp6, hits give low values 1.02 | locus YGL078C, strain dbp3, hits give low values 0.994 | locus YGL086W, strain mad1, hits give low values 1.01 | locus YGL167C, strain pmr1, hits give low values 1.01 | locus YGL173C, strain kem1, hits give low values 1.02 | locus YGL227W, strain vid30, hits give low values 1.03 | locus YGL240W, strain doc1, hits give low values 1.05 | locus YGL248W, strain PDE1, hits give low values 0.984 | locus YGL253W, strain hxk2, hits give low values 1 | locus YGR078C, strain PAC10, hits give low values 0.967 | locus YGR135W, strain pre9, hits give low values 0.965 | locus YGR229C, strain SMI1, hits give low values 0.979 | locus YGR252W, strain gcn5, hits give low values 1 | locus YHR013C, strain ard1, hits give low values 1.05 | locus YHR027C, strain rpn1, hits give low values 1.01 | locus YHR030C, strain SLT2, hits give low values 0.997 and 0.984 | locus YHR079C, strain IRE1 (second series), hits give low values 1 | locus YHR079C, strain IRE1, hits give low values 1 | locus YHR094C, strain hxt1, hits give low values 0.988 | locus YHR129C, strain ARP1, hits give low values 0.993 | locus YHR142W, strain chs7, hits give low values 0.982 | locus YHR200W, strain rpn10, hits give low values 0.978 | locus YIL066C, strain RNR3, hits give low values 0.974 | locus YIL073C, strain SPO22, hits give low values 1.08 | locus YIL125W, strain kgd1, hits give low values 0.991 | locus YIR030C, strain dcg1, hits give low values 0.987 | locus YJL092W, strain hpr5, hits give low values 1.01 | locus YJL095W, strain BCK1 (second series), hits give low values 1.01 | locus YJL095W, strain BCK1, hits give low values 0.976 and 0.988 | locus YJL115W, strain asf1, hits give low values 1.01 | locus YJL129C, strain trk1, hits give low values 1.01 | locus YJL134W, strain LCB3, hits give low values 0.991 | locus YJL154C, strain vps35, hits give low values 1 | locus YJL164C, strain tpk1, hits give low values 1.02 | locus YJL166W, strain qcr8, hits give low values 1.02 | locus YJL168C, strain set2, hits give low values 0.988 | locus YJL187C, strain SWE1 (second series), hits give low values 0.966 | locus YJL187C, strain SWE1, hits give low values 1.02 | locus YJR043C, strain POL32, hits give low values 1.05 | locus YJR066W, strain TOR1, hits give low values 0.931
